A number with no mark means an inactive call. No rule for the calls is given here.
System: Imidazoline I2
Assay: CYP450 and receptor off-target profile – biochemical, Ricerca HitProfilingScreen, selectivity assay for GPR7 antagonist project, late-stage follow-up (AID 504401)
Conditions: Ricerca radioligand binding and CYP450 panel, central, at 10 µM, active compounds read high

In the case of `COc1ccc(Oc2c(Cl)cnn(-c3cc(C)cc(C)c3)c2=O)cc1`, the inhibition is reported as 22%.

From PubChem BioAssay AID504401 (The Scripps Research Institute Molecular Screening Center, 2011)
